# The source made the active and inactive calls. Unless noted, how the calls were made is not given here.
# How the values were obtained:
# [1] = anti-His antibody binders, primary screen, artefact control for SMM control protein annotation, biochemical, small-molecule microarray, 635 nm fluorescence (AID 1128); settings: anti-His Alexa647 antibody binding, higher = more signal;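 further: score merges feature fluorescence with signal-to-noise for each printed compound spot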
# [2] = test system: Human papillomavirus type 1a E7 protein (residues 1-88); assay: HPV1a E7 small-molecule binders, primary screen, biochemical, small-molecule microarray, residues 1-88, 635 nm (AID 1129); settings: small-molecule microarray binding, fluorescence 635 nm; higher = more signal
# [3] = target: Focal adhesion kinase 1 (Homo sapiens) (UniProt Q05397); assay: small-molecule microarray binders of FAK, primary screen, biochemical, 635/667 nm fluorescence, BSA, DTT (AID 1130); settings: PTK2 binding, 635 nm fluorescence, higher = more signal;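 further: composite of spot emission at 667 nm and signal to noise over triplicate slides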
# Focal adhesion kinase 1 (Homo sapiens), sequence (Q05397 whole entry, looked up): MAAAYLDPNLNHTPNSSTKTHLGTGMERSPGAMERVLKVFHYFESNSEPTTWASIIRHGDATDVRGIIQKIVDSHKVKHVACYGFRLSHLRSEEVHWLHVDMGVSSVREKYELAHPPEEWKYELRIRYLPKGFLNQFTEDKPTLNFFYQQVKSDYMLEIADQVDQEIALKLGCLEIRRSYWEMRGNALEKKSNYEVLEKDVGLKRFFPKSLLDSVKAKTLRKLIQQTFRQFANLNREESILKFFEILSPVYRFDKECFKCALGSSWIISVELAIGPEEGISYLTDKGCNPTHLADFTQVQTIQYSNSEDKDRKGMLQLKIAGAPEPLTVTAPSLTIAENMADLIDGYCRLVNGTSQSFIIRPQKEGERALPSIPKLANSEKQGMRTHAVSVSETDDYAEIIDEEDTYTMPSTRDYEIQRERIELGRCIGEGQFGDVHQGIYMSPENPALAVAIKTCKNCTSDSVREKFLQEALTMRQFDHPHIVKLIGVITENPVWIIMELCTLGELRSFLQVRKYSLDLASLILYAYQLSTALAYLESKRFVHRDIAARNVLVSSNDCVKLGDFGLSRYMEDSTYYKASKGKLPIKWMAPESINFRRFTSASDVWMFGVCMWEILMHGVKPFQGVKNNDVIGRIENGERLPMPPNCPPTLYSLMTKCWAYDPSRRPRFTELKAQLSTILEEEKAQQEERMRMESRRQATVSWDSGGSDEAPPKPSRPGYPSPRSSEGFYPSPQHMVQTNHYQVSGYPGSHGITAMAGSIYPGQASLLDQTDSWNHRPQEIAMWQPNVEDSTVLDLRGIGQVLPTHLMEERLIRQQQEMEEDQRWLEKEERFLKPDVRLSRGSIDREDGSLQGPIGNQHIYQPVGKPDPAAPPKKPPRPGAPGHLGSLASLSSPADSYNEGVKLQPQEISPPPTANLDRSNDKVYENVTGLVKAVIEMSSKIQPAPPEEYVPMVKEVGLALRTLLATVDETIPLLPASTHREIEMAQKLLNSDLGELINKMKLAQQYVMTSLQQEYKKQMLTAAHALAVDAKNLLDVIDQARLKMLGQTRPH
# [4] = test system: Fibrinogen (Alexa647-labelled); assay: fibrinogen binders on compound microarrays, profiling panel, artefact control for SMM control-protein annotation, biochemical, small-molecule microarray, 635/667 nm fluorescence (AID 1131); settings: fibrinogen-A647 binding fluorescence, higher = more signal;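 further: z-score merges 667 nm fluorescence with per-spot signal-to-noise over triplicate slides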
# [5] = target: Follistatin (Homo sapiens) (UniProt P19883); assay: follistatin binders on small-molecule microarrays, primary screen, biochemical, small-molecule microarray, 635/667 nm fluorescence (AID 1132); settings: FST binding, 635 nm fluorescence, higher = more signal
# Follistatin (Homo sapiens), sequence (P19883 whole entry, looked up): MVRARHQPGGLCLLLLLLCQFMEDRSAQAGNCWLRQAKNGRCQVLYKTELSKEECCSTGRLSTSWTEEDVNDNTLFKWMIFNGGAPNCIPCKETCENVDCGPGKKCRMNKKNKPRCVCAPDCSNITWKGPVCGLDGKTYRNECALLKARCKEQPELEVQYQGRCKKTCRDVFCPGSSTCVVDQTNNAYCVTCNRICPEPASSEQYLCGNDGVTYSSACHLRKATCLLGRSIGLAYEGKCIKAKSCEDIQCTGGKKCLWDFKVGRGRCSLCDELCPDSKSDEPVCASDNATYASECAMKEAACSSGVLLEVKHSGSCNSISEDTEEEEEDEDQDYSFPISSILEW
# [6] = target: Fibroblast growth factor 2 (Homo sapiens) (UniProt P09038); assay: FGF2 binders on small-molecule microarrays, primary screen, biochemical, small-molecule microarray, 635/667 nm fluorescence (AID 1133); settings: small-molecule microarray binding, FGF2, fluorescence 635/667; higher = more signal
# Fibroblast growth factor 2 (Homo sapiens), sequence (P09038 whole entry, looked up): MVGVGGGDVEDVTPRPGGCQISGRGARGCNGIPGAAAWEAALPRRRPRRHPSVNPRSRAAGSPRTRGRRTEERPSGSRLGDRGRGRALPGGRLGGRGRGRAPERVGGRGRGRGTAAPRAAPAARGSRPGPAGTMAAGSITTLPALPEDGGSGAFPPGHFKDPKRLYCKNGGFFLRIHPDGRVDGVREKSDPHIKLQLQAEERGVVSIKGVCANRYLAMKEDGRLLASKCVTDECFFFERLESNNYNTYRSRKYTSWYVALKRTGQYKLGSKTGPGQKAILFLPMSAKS
# [7] = mitochondrial membrane potential change in A549 cells, profiling panel, cell-based, JC-1 fluorescence, basal, 24 h, 100 nL (AID 1138); settings: higher = more signal;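 further: A549 lung adenocarcinoma cells under basal conditions with no added stimulus; test concentration not given here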
# Lefty1 = Lefty1 binders on small-molecule microarrays, primary screen, biochemical, small-molecule microarray, 635/667 nm fluorescence (AID 1139); settings: small-molecule microarray binding, fluorescence 635/667; higher = more signal
# [8] = test system: wheat germ agglutinin (Triticum aestivum), Alexa647-labelled; assay: wheat germ agglutinin binders on compound microarrays, profiling panel, artefact control for SMM control-protein annotation, biochemical, small-molecule microarray, 635/667 nm fluorescence (AID 1140); settings: WGA-A647 binding, 635 nm fluorescence, higher = more signal;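 further: score merges 667 nm feature emission with signal to noise over triplicate slides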
# [9] = target: Luciferin 4-monooxygenase (Photinus pyralis) (UniProt P08659); assay: firefly luciferase enzyme inhibitors, primary screen, biochemical, luminescence, purified enzyme, 2006 set (AID 1141); settings: SteadyGlo luminescence, 30 min, higher = more signal, called active from +8 up or from −8 down;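 further: cell-free assay with purified firefly luciferase at 100 ng per well in PBS; test concentration not given here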
# Luciferin 4-monooxygenase (Photinus pyralis), sequence (P08659 whole entry, looked up): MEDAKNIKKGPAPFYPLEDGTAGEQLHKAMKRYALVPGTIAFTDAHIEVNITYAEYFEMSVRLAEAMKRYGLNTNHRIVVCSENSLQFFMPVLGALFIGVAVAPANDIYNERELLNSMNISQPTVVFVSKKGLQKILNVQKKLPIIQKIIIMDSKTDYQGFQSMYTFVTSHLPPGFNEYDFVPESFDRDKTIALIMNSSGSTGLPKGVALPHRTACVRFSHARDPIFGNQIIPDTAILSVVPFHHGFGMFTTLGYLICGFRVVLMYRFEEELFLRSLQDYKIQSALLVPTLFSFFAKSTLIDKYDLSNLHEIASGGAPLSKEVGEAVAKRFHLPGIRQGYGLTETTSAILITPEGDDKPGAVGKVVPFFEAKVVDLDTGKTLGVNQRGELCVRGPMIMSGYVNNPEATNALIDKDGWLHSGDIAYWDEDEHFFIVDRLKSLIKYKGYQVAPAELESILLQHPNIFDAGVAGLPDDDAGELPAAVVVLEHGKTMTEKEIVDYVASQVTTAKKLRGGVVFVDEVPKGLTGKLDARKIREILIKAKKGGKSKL
# [10] = test system: Wnt5a (protein binding on small-molecule microarray); assay: Wnt5a binders on small-molecule microarray, primary screen, biophysical, 635/667 nm fluorescence (AID 1142); settings: 635 nm fluorescence, higher = more signal;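 further: fluorescence read at 667 nm with signal to noise per printed feature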
# [11] = cell viability in Huh7 cells, primary screen, cytotoxicity control for HCV replication inhibitor project, CellTiter-Glo luminescence, basal, 48 h (AID 1143); settings: Huh7 HCV replicon, higher = more signal, called active from +8 up or from −8 down;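 further: Huh7 hepatoma cells carrying a hepatitis C replication reporter with no stimulus; test concentration not given here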
# [12] = P. aeruginosa biofilm formation inhibitors, primary screen, PAO1 strain, BacTiter-Glo luminescence, LB-PBS (AID 1144); settings: 12 h, higher = more signal
# [13] = CREB reporter modulators without forskolin, primary screen, cell-based, PC12, CRE-LacZ reporter, unstimulated (AID 1145); settings: no forskolin, luminescence, 4.5 h, higher = more signal, called active from +8 up or from −8 down
# [14] = CREB reporter modulators under forskolin, primary screen, cell-based, PC12, CRE-LacZ reporter, forskolin-stimulated (AID 1146); settings: luminescence, 4.5 h, higher = more signal, called active from +8 up or from −8 down;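 further: PC12 cells with 6xCRE LacZ reporter stimulated by forskolin 10 µM; beta-galactosidase reporter signal reflecting CREB driven transcription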
# [15] = target: Streptavidin (Streptomyces avidinii) (UniProt P22629); assay: streptavidin binders on small-molecule microarray, primary screen, artefact control for SMM compound annotation, biophysical, 635/667 nm fluorescence (AID 1147); settings: streptavidin binding, higher = more signal;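 further: signal reflects streptavidin binding to arrayed compounds as a control protein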
# Streptavidin (Streptomyces avidinii), sequence (P22629 whole entry, looked up): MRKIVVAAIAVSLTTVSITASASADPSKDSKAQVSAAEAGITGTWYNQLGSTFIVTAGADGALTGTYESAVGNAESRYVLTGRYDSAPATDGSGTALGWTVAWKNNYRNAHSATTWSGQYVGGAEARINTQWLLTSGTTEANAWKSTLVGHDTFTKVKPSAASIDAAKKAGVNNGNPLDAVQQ
# [16] = small-molecule binders of probe aInhba, primary screen, biochemical, small-molecule microarray, 635/667 nm fluorescence (AID 1148); settings: higher = more signal;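 further: score merges 667nm spot fluorescence with signal-to-noise for antibody binding to printed compounds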
# Torsin-1A (Homo sapiens) [17] = target: Torsin-1A (Homo sapiens) (UniProt O14656); assay: torsin A binders from cell lysate, primary screen, small-molecule microarray, wild-type, 635/667 nm (AID 1149); settings: COS7 hTOR1A-WT lysate, 635 nm fluorescence, higher = more signal
# Torsin-1A (Homo sapiens), sequence (O14656 whole entry, looked up): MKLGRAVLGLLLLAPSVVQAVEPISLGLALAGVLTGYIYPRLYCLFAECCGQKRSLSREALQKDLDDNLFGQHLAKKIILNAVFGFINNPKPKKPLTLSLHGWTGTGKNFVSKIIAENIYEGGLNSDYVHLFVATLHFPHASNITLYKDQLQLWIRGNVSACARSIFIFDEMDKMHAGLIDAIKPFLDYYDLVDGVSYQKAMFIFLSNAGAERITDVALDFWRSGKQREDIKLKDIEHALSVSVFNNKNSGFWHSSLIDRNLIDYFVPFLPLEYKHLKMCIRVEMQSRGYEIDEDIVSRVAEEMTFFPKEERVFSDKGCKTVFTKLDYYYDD
# Torsin-1A (Homo sapiens) [18] = target: Torsin-1A (Homo sapiens) (UniProt O14656); assay: small-molecule binders of mutant TOR1A in lysate, primary screen, cell lysate, small-molecule microarray, COS7 lysate, 635/667 nm fluorescence (AID 1150); settings: COS7 hTOR1A mutant lysate, 635 nm fluorescence, higher = more signal;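 further: score pools 667 nm emission and signal to noise measuring lysate protein binding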
# [19] = test system: Sonic hedgehog protein (Shh); assay: small-molecule binders of Shh protein, primary screen, biochemical, small-molecule microarray, 635/667 nm fluorescence (AID 1151); settings: small-molecule microarray binding, 635 nm fluorescence; higher = more signal;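 further: Shh protein binding to compounds spotted on small-molecule microarray slides; score combines spot fluorescence intensity with signal-to-noise across triplicate slides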
SMILES,composite z-score [1],composite z-score [2],composite z-score [3],composite z-score [4],composite z-score [5],composite z-score [6],z-score [7],composite z-score (Lefty1),composite z-score [8],z-score [9],composite z-score [10],z-score [11],z-score [12],z-score [13],z-score [14],composite z-score [15],composite z-score [16],composite z-score (Torsin-1A (Homo sapiens) [17]),composite z-score (Torsin-1A (Homo sapiens) [18]),composite z-score [19]
COc1cc(OC)c(C(O)C2C=CC3C(=O)N(c4ccccc4)C(=O)C3N2Nc2ccccc2F)cc1Br (stereo not given),1.31,1.25,0.823,1.01,1.34,0.0348,-0.78,0.666,0.898,-0.443 (inactive),0.193,-0.259 (inactive),-1.14 (inactive),0.636 (inactive),0.758 (inactive),1.24,0.206,2.01,0.879,-0.2
CC(C)C[C@@H]1NC(=O)[C@@H]2C[C@H](C(=O)O)[C@H](c3ccc(O)cc3)N2C1=O,2.41,1.13,0.6,0.878,1.37,1.49,0.892,1.04,0.938,-2.98 (inactive),0.415,-0.393 (inactive),-0.934 (inactive),-0.114 (inactive),-0.837 (inactive),0.741,-0.013,0.656,1.05,1.74
O=c1cccc(-c2ccccc2C(F)(F)F)o1,-0.602,0.389,-0.0583,-2.29,-0.547,-0.661,-0.074,-0.599,-0.861,1.24 (inactive),0.297,-0.121 (inactive),0.0176 (inactive),-0.471 (inactive),-0.12 (inactive),-0.318,0.763,0.242,0.0563,-0.999
CC(C)C[C@@H]1NC(=O)[C@H]2C[C@@H](C(=O)NCCCCCCNC(=O)CS)[C@@H](c3ccc(O)cc3)N2C1=O,2.26,1.22,0.87,0.0675,1.3,1.78,-1.02,0.543,0.0059,-0.938 (inactive),0.472,1.03 (inactive),-1.02 (inactive),-0.805 (inactive),-0.732 (inactive),-0.406,-0.179,1,0.766,1.84
N#Cc1ccc(C(O)C2C=CC3C(=O)NC(=O)C3N2Nc2ccccn2)cc1 (stereo not given),0.782,0.615,-0.205,0.861,0.286,-0.126,1.36,-0.157,0.144,-1.25 (inactive),-0.0926,-0.0103 (inactive),-1.11 (inactive),0.243 (inactive),-0.345 (inactive),0.126,-0.0427,0.166,0.241,-0.301
COCC(=C=CC[C@@H](O)c1ccc(OCCO)cc1)C[C@@H](O)COCc1ccccc1,1.29,0.893,0.106,-0.262,1.34,1.41,0.974,1.01,0.904,-1.7 (inactive),1.05,-0.959 (inactive),-0.498 (inactive),10.3 (active),-0.487 (inactive),-0.223,0.0345,0.681,1.43,1.54
NC(=O)[C@@]1(CCS(=O)(=O)c2ccccc2)COC(c2ccc(OCCCO)cc2)=N1,0.329,-0.201,-0.0683,0.294,0.112,-0.0653,-0.492,-0.643,1.05,-0.188 (inactive),0.375,-1.5 (inactive),1.59 (inactive),0.148 (inactive),-1.35 (inactive),0.447,-0.0044,-0.0756,0.324,-0.463
C#CCN=C(N)N,0.468,0.611,-0.0375,0.802,0.785,0.388,-0.317,0.858,0.299,0.523 (inactive),0.0311,-0.347 (inactive),0.214 (inactive),-0.0247 (inactive),-0.055 (inactive),0.314,0.0797,1.7,0.832,0.666
CCOC(=O)C[C@H]1[C@H](OC(=O)c2cc3ccccc3oc2=O)[C@@H](NC(=O)C2CCCCC2)c2cc(OCCCO)ccc2N1C(=O)Cc1ccc(OC)cc1,0.737,0.122,-0.207,0.231,0.722,0.188,0.0812,0.646,0.507,0.696 (inactive),0.418,-0.588 (inactive),-0.273 (inactive),0.849 (inactive),-0.0784 (inactive),0.214,0.243,0.144,0.384,1.15

# Source: PubChem BioAssay
